PubChem BioAssay (EPA / NIEHS)
Inconclusive results are not listed. Active and inactive are the calls of the source. How the source made its calls, unless noted: active means hit-call score of the fitted dose curve at least 0.9, where 1 is the maximum; inconclusive means response in the unintended direction; inactive means score below 0.9.

How the values were obtained:
[1] = biological target: Oxysterols receptor LXR-beta (Homo sapiens) (UniProt P55055); assay: ATG_LXRb_TRANS: Attagene TRANS-FACTORIAL HepG2 Assay for human Liver X Receptor beta (LXRb) (AID 2282981); settings: HepG2 Attagene TRANS GAL4-LXRb reporter, mRNA
Procedure, shortened: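 Gain-of-signal mRNA reporter endpoint, DMSO as negative control. Transiently transfected HepG2 cells carrying the NR-Gal4 chimera and GAL4-UAS reporter units were treated 24 h; transcripts quantified by RT-PCR and capillary electrophoresis fluorescence.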

[2] = biological target: Hepatocyte nuclear factor 4-alpha (Homo sapiens) (UniProt P41235); assay: ATG_HNF4a_TRANS: Attagene TRANS-FACTORIAL HepG2 Assay for human Hepatocyte Nuclear Factor 4 alpha (HNF4a) (AID 2282982); settings: HepG2 HNF4a transactivation reporter, mRNA readout
Procedure, shortened: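 Gain-of-signal mRNA induction, relative to DMSO vehicle, was read after 24 h compound treatment of HepG2 cells bearing transfected GAL4-UAS reporters. Detection used RT-PCR, 6-FAM primer extension and capillary electrophoresis.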

[3] = ATG_M_06_TRANS: Attagene TRANS-FACTORIAL HepG2 Assay for M06 Transcription Factor (Internal Marker) (AID 2282983); settings: HepG2 Attagene TRANS M06 internal marker reporter
Procedure, shortened: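 Measured by capillary electrophoresis of fluorescently labelled RT-PCR products, this endpoint reflects reporter mRNA in HepG2 cells harbouring exogenous NR-GAL4 reporter constructs after 24 h exposure, with DMSO as baseline.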

[4] = ATG_M_32_TRANS: Attagene TRANS-FACTORIAL HepG2 Assay for M32 Transcription Factor (Internal Marker) (AID 2282984); settings: HepG2 Attagene TRANS M32 internal marker reporter;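 further: transcript level of a background control reporter unit measured by RT-PCR and capillary electrophoresis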
Procedure, shortened: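 Capillary electrophoresis of 6-FAM-labelled reporter fragments gives the signal; data fitted for gain over DMSO negative control. Source: HepG2 cells bearing transient multiple reporter transcription units, 24 h exposure.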

[5] = biological target: Nuclear receptor subfamily 4 group A member 2 (Homo sapiens) (UniProt P43354); assay: ATG_NURR1_TRANS: Attagene TRANS-FACTORIAL HepG2 Assay for human Nuclear Receptor Related Protein 1 (NURR1) (AID 2282985); settings: HepG2 Attagene TRANS reporter, mRNA readout
Procedure, shortened: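 HepG2 / transient MRTU transfection / 24 h compound exposure / RT-PCR + CE fluorescence of reporter mRNA / gain-of-signal vs DMSO.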

[6] = biological target: Transcriptional activator Myb (Homo sapiens) (UniProt P10242); assay: ATG_Myb_CIS: Attagene CIS-FACTORIAL HepG2 Assay for human Myeloblastosis (Myb) Proto-Oncogene Transcription Factor (AID 2282986; active means hit-call score of the fitted dose curve at least 0.9, where 1 is the maximum; inactive means score below 0.9); settings: HepG2 Attagene CIS-FACTORIAL Myb reporter transcription; actives raise or lower the signal
Procedure, shortened: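 Steps: transfect HepG2 with cis-regulated reporter units; dose with chemical for 24 h; isolate RNA, reverse-transcribe, PCR-amplify and FAM-label reporter sequences; digest with HpaI; resolve by capillary electrophoresis. Activity fitted in both directions relative to DMSO.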

[7] = ATG_NFI_CIS: Attagene CIS-FACTORIAL HepG2 Assay for human Nuclear Factor I (NFI) (AID 2282989; active means hit-call score of the fitted dose curve at least 0.9, where 1 is the maximum; inactive means score below 0.9); settings: HepG2 cis-regulatory reporter, NFI response element transcription; actives raise or lower the signal
Procedure, shortened: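 HepG2, transient MRTU, 24 h exposure; RNA→cDNA→PCR→FAM label→HpaI→CE fluorescence. Bidirectional fit, DMSO = baseline.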

[8] = biological target: Nuclear respiratory factor 1 (Homo sapiens) (UniProt Q16656); assay: ATG_NRF1_CIS: Attagene CIS-FACTORIAL HepG2 Assay for human Nuclear Respiratory Factor 1 (NRF1) Orphan Gene (AID 2282987; active means hit-call score of the fitted dose curve at least 0.9, where 1 is the maximum; inactive means score below 0.9); settings: HepG2 NRF1 cis-element reporter, Attagene multiplex; actives raise or lower the signal
Procedure, shortened: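 Fluorescence intensity of labelled reporter cDNA fragments, resolved by capillary electrophoresis, served as readout for NRF1 cis-element activity. Transiently transfected HepG2 cells were dosed for 24 hours; activity in either direction was fitted against DMSO negative control.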

[9] = biological target: Oxysterols receptor LXR-alpha (Homo sapiens) (UniProt Q13133); assay: ATG_LXRa_TRANS: Attagene TRANS-FACTORIAL HepG2 Assay for human Liver X Receptor alpha (LXRa) (AID 2282980); settings: HepG2 Attagene TRANS reporter, LXRa transactivation
Procedure, shortened: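 Transient HepG2 transfectants, 24 h dosing, RT-PCR/CE mRNA reporter quantitation; gain-of-signal vs DMSO.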

Measured: AC50

Chain of Hepatocyte nuclear factor 4-alpha (Homo sapiens) (P41235 whole entry, looked up, the tested form may be a part): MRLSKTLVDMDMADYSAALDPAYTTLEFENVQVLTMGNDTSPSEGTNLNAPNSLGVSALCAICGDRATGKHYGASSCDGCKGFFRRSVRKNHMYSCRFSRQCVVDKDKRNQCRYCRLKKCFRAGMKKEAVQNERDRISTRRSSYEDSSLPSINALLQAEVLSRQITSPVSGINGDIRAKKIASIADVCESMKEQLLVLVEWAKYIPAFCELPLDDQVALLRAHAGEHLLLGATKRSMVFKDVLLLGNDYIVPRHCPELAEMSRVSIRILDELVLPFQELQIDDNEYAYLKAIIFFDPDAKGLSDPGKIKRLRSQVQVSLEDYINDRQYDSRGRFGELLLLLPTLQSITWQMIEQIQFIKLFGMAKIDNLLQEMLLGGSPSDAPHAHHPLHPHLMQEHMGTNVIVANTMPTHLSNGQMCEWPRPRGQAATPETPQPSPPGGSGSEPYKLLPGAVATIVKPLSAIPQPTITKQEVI
Chain of Nuclear respiratory factor 1 (Homo sapiens) (Q16656 whole entry, looked up, the tested form may be a part): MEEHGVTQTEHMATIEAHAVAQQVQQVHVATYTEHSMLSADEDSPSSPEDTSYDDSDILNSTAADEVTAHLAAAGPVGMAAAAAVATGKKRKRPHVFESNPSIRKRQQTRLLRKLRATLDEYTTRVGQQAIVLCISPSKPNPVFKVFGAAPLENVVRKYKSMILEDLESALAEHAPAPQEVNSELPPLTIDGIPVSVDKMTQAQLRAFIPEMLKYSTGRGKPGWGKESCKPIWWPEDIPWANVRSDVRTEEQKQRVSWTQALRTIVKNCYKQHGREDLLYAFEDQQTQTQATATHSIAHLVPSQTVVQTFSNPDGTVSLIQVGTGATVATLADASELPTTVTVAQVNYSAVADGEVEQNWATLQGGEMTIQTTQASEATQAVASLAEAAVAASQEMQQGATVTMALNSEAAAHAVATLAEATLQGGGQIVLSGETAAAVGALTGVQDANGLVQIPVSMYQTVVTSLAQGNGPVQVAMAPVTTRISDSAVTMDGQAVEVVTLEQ
Chain of Oxysterols receptor LXR-beta (Homo sapiens) (P55055 whole entry, looked up, the tested form may be a part): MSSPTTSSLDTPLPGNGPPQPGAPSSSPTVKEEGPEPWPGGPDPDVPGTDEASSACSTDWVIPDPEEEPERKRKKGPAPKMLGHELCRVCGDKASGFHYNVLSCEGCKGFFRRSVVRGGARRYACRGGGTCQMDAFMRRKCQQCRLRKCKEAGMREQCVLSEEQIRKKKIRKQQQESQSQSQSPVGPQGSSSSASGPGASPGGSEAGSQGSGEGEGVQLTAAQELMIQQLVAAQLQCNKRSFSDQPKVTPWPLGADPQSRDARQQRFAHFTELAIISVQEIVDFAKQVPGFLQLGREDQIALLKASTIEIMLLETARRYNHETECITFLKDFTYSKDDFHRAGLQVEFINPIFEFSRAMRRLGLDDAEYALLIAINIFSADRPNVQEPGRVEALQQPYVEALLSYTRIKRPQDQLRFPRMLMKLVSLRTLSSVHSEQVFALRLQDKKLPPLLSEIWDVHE
Chain of Oxysterols receptor LXR-alpha (Homo sapiens) (Q13133 whole entry, looked up): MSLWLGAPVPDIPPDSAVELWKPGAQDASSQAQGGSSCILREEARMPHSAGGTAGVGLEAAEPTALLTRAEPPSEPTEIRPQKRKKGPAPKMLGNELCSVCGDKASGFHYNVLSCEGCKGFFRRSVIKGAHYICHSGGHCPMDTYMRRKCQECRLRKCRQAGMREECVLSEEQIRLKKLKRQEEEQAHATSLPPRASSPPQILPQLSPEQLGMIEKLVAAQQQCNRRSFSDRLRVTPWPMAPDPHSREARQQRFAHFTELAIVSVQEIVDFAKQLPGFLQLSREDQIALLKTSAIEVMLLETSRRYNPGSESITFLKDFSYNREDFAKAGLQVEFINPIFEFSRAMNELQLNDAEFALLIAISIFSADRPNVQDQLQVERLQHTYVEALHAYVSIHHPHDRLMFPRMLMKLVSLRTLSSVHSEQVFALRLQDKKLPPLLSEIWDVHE
Chain of Transcriptional activator Myb (Homo sapiens) (P10242 whole entry, looked up): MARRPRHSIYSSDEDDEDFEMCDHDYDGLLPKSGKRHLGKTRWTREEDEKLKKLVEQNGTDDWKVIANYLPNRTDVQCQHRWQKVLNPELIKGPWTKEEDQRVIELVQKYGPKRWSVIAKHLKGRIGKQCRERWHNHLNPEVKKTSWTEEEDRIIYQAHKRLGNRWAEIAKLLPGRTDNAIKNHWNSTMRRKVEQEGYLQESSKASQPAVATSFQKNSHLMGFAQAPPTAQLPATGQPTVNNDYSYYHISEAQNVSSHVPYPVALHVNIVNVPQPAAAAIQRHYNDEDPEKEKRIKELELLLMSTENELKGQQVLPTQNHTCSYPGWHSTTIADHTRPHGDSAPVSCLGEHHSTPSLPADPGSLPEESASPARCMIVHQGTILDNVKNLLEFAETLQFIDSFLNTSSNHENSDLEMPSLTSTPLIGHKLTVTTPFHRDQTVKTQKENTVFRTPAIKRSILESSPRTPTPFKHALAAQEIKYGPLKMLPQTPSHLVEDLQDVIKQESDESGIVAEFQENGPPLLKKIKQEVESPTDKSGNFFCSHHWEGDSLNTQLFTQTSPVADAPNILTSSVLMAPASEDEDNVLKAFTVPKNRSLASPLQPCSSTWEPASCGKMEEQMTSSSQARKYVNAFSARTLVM
Chain of Nuclear receptor subfamily 4 group A member 2 (Homo sapiens) (P43354 whole entry, looked up): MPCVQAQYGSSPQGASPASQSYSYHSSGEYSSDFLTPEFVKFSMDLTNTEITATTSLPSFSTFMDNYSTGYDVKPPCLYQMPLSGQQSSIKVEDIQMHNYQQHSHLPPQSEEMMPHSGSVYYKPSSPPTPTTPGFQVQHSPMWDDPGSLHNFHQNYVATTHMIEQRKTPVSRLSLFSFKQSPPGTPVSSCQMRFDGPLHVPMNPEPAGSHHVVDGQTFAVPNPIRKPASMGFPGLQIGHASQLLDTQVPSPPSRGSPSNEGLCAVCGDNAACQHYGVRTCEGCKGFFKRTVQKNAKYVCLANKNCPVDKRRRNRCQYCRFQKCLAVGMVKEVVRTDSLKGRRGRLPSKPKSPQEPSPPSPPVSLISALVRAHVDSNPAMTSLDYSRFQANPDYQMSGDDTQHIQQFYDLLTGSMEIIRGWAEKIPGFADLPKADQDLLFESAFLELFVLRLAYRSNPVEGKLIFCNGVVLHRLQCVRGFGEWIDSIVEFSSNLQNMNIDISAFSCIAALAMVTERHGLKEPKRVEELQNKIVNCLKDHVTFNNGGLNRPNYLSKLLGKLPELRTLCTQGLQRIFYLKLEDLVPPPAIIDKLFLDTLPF

O=C(Cc1ccccc1)OCCc1ccccc1
inactive: [1] | [2] | [3] | [4] | [5] | [6] | [7]

CCN(CC)C(=O)C(Cl)=C(C)OP(=O)(OC)OC
inactive: [1] | [2] | [3] | [4] | [5] | [6] | [8] | [7]

CC(C)(C1CCC(O)CC1)C1CCC(O)CC1 (stereo not given)
inactive: [9] | [1] | [3] | [5] | [6] | [8] | [7]

Oc1c(Br)cc(Br)cc1Br
inactive: [9] | [2] | [3] | [4] | [5] | [7]

ClCCN1CCOCC1
inactive: [9] | [2] | [3] | [4] | [5] | [6] | [7]

NC(=O)CCl
inactive: [1] | [2] | [3] | [4] | [5] | [6] | [8] | [7]

C=CCCl
inactive: [9] | [1] | [2] | [4] | [6] | [8] | [7]

OC[P+](CO)(CO)CO
inactive: [1] | [2] | [3] | [4] | [5] | [6] | [8] | [7]

CS(=O)(=O)c1ccc(C(=O)C2C(=O)CCCC2=O)c(Cl)c1COCC(F)(F)F
inactive: [9] | [1] | [3] | [4] | [6] | [8] | [7]

CN(C)C(=S)S
inactive: [1] | [2] | [3] | [5] | [6] | [8] | [7]
active: [9] 24.8 µM

OCCN(CCO)CCO
inactive: [9] | [1] | [3] | [6] | [8] | [7]

CC(O)(CS(=O)(=O)c1ccc(F)cc1)C(=O)Nc1ccc(C#N)c(C(F)(F)F)c1 (stereo not given)
inactive: [9] | [1] | [3] | [4] | [6] | [8] | [7]

C#C[C@]1(O)CC[C@H]2[C@@H]3CCC4=CC(=O)CC[C@]4(C)[C@H]3CC[C@@]21C
inactive: [9] | [1] | [3] | [6] | [8] | [7]

CCOP(=S)(OCC)Oc1ccc(Cl)cc1Cl
inactive: [9] | [2] | [3] | [4] | [5] | [6] | [8] | [7]

COCC(=O)N(c1c(C)cccc1C)[C@H](C)C(=O)OC
inactive: [9] | [1] | [4] | [5] | [6] | [8] | [7]

OCCCCO
inactive: [9] | [1] | [3] | [5] | [8] | [7]

Nc1cccnc1
inactive: [1] | [2] | [3] | [4] | [5] | [6] | [8] | [7]

CCCCCCCCCCBr
inactive: [9] | [2] | [4] | [5] | [6] | [7]

OC[C@@H](O)[C@H]1O[C@@H]2O[C@H](C(Cl)(Cl)Cl)O[C@@H]2[C@H]1O
inactive: [9] | [3] | [4] | [5] | [6] | [8] | [7]

CCOC(=O)CC(=O)CCl
inactive: [9] | [2] | [3] | [5] | [8] | [7]

CC(C)(C#N)N=NC(C)(C)C#N
inactive: [9] | [1] | [4] | [5] | [6] | [8] | [7]

O=C1C[C@@H]2OCC=C3CN4CC[C@]56c7ccccc7N1[C@H]5[C@H]2[C@H]3C[C@H]46
inactive: [9] | [3] | [4] | [5] | [6] | [8] | [7]

CN(C1CCCCC1)C1CCCCC1
inactive: [9] | [2] | [3] | [4] | [6] | [8] | [7]

CC1(C)[C@H](/C=C2\CCSC2=O)[C@@H]1C(=O)OCc1coc(Cc2ccccc2)c1
inactive: [9] | [2] | [3] | [4] | [5] | [6] | [8] | [7]

N#CS
inactive: [9] | [1] | [2] | [3] | [8] | [7]

O=C(Cl)OCCOCCOC(=O)Cl
inactive: [9] | [1] | [4] | [6] | [8] | [7]

CCCCCCCCCCCCCl
inactive: [9] | [1] | [4] | [6] | [8] | [7]

C[CH2][Hg][S]c1ccccc1C(=O)O
inactive: [9] | [1] | [2] | [3] | [5] | [8]
active: [7] 1.58 µM

C[C@]12CC[C@@H](O)C[C@@H]1CC[C@@H]1[C@@H]2CC[C@]2(C)C(=O)CC[C@@H]12
inactive: [9] | [1] | [6] | [8] | [7]

Nc1c(Oc2ccccc2)cc(O)c2c1C(=O)c1ccccc1C2=O
inactive: [1] | [2] | [3] | [4] | [5] | [6] | [7]

Cc1cc(Cl)ccc1N
inactive: [9] | [3] | [4] | [6] | [8] | [7]

Brc1ccc(Br)cc1
inactive: [9] | [2] | [8] | [7]

COc1ccc(N)cc1
inactive: [9] | [1] | [4] | [5] | [6] | [8] | [7]

O=[N+]([O-])c1ccc(Cl)c([N+](=O)[O-])c1
inactive: [9] | [4] | [5] | [6] | [8] | [7]

Brc1c(Br)c(Br)c(Oc2c(Br)c(Br)c(Br)c(Br)c2Br)c(Br)c1Br
inactive: [9] | [1] | [3] | [4] | [5] | [6] | [8] | [7]

O=C(O)CC(O)(CC(=O)O)C(=O)O
inactive: [9] | [1] | [2] | [3] | [6] | [8] | [7]
active: [5] 6.74 µM

Nc1nc(=S)[nH][nH]1
inactive: [1] | [5] | [6] | [8] | [7]

N#Cc1ccc(Cl)cc1
inactive: [1] | [3] | [4] | [5] | [6] | [7]

Clc1cccc(Cl)c1Cl
inactive: [1] | [2] | [3] | [6] | [8] | [7]

Clc1cnc(Oc2ccc(Oc3ncc(Cl)cc3Cl)cc2)c(Cl)c1
inactive: [1] | [2] | [5] | [6] | [8] | [7]

CCOP(=S)(OCC)SCSc1cc(Cl)ccc1Cl
inactive: [1] | [4] | [5] | [6] | [8] | [7]

O=c1nc(O)n(Cl)c(=O)n1Cl
inactive: [2] | [3] | [4] | [5] | [6] | [8] | [7]

Oc1cc(Cl)c(Cl)cc1Cl
inactive: [1] | [3] | [4] | [6] | [8]
active: [7] 66.4 µM

CC(C)(C)c1ccccc1O
active: [5] 63.4 µM | [7] 100 µM
inactive: [1] | [4] | [6]

O=[N+]([O-])c1ccccc1O
inactive: [2] | [3] | [4] | [5] | [6] | [8] | [7]

C#CCO
inactive: [1] | [3] | [4] | [6] | [8] | [7]

O=C(N[C@H]1CN2CCC1CC2)c1ccc2c(c1)OCCO2
inactive: [1] | [3] | [4] | [6] | [8] | [7]

CCCCCCCCCCCCBr
inactive: [1] | [2] | [3] | [6] | [8] | [7]

Cc1cc(C)cc(C)c1
inactive: [1] | [3] | [4] | [6] | [8] | [7]

CCOC(=O)c1ccccc1S(=O)(=O)NC(=O)Nc1nc(Cl)cc(OC)n1
inactive: [2] | [3] | [4] | [5] | [6] | [8] | [7]
